# Source: PubChem BioAssay (The Scripps Research Institute Molecular Screening Center)
# PLC-beta3 inh = inhibitors of human phospholipase C beta3. Purified PLC-beta3, fluorogenic substrate, fluorescence. inhibition, % at 12.2 µM. 370,000 tested, 0.18% active. Q01970; in the data active means inhibition above about 11%;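 further: 0% = median of compound wells on plate and 100% = full blocker control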
# MBD2 inh = blocks human MBD2 binding to methylated DNA. TR-FRET, MBD2 binding to methylated oligonucleotide. inhibition, % at 4.4 µM. 370,000 tested, 0.31% active. Q9UBB5; in the data active means inhibition above about 13%
# PLC-gamma1 inh = blocks human PLC-gamma1 enzyme activity; purified PLC-gamma1, fluorogenic substrate, fluorescence; 370,000 tested, 0.84% active; AID 720700; P19174; inhibition, % at 12.2 µM; in the data active means inhibition above about 9.5%
# UHRF1 MBD2 ctr = human UHRF1 methylated DNA binding inhibitors; Q96T88; UHRF1 binding to methylated oligo, TR-FRET; inhibition, % at 4.4 µM; 370,000 tested, 0.75% active; AID 687016; in the data active means inhibition above about 21%;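 further: UHRF1 SRA domain binding a hemimethylated CpG hairpin DNA probe; 0% = median of test compound wells and 100% = reference inhibitor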
# LEDGF integ inh = blocks HIV-1 LEDGF/p75-dependent DNA integration; TR-FRET IN-LEDGF/p75 DNA integration, Eu/Cy5; inhibition, % at 3.7 µM; 370,000 tested, 0.64% active; AID 743269;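 active means inhibition above the screen-wide mean plus 3 SD, cut at about 13% in these data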;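 further: signal is the Cy5 over europium emission ratio at 671 and 618 nm; 0% = plate median of compound wells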
# An asterisk follows results filed as active; i = inactive; ! = repeats disagree. In the library only some 2.4% were active in any assay of this set; here they are far more common.
SMILES,PLC-beta3 inh,MBD2 inh,PLC-gamma1 inh,UHRF1 MBD2 ctr,LEDGF integ inh
Cc1cc(NC(=O)Nc2cc(C)nn2-c2ccccc2)n(-c2ccccc2)n1,-1,-1,-1,1,-1
Cc1nn(-c2ccccc2)c2nc(-c3ccco3)cc(C(=O)O)c12,-335,5,-329,14,16*
O=C(NCc1ccncc1)C1CCCN(S(=O)(=O)c2cc(Cl)ccc2Cl)C1 (stereo not drawn),2,3,0,0,1
CCOC(=O)[C@@]12CCCC=C1N(CCc1ccc(Cl)cc1)C(=O)[C@H]2CC(=O)N1CCOCC1,-2,0,1,-1,-2
O=C(Nc1ccc2nc3n(c(=O)c2c1)CCCCC3)c1c(F)ccc([N+](=O)[O-])c1F,2,3,3,-2,17*
COc1ccc2c(CC(=O)OCC(=O)N(C)c3c(N)n(Cc4ccccc4)c(=O)[nH]c3=O)coc2c1,-18,5,-7,22*,-1
CC(C)(C)c1ccc(C(=O)Nc2cc(Cl)ccc2C(=O)O)cc1,-7,4,-4,-2,3
O=C(COC(=O)COc1ccccc1)Nc1ncc([N+](=O)[O-])s1,-9,2,-1,7,32*
O=S(=O)(Nc1cc(Sc2ncn[nH]2)c(O)c2ccccc12)c1ccccc1,-5,-4,4,11,34*
COC(=O)C1CN(Cc2cn(CCC3OCCO3)nn2)CCS(=O)(=O)N1Cc1ccc(Cl)cc1 (stereo not drawn),0,11,2,16,-1
COc1ccc(OC)c(S(=O)(=O)Nc2cccc3ccccc23)c1,-18,0,-7,-3,0
Cc1cccc2c1NC1(CCCC1)CC2C (stereo not drawn),-5,-3,0,22*,-1
Cc1ccc(S(=O)(=O)c2ccc([N+](=O)[O-])cn2)cc1,6,2,11*,-3,2
O=S(=O)(CC1NCc2cc(F)ccc21)NCc1ccc(F)cc1 (stereo not drawn),-5,-9,-4,-4,4
NC(=O)C1CCN(C(=O)COc2cccc3ccccc23)CC1,1,-2,-1,40*,-3
Cc1nn(C(C)c2nc(-c3ccccc3)no2)c(C)c1[N+](=O)[O-] (stereo not drawn),-1,-1,5,33*,-3
O=C(Nc1cccc(S(=O)(=O)NC2=NCCC2)c1)c1cc(-c2ccco2)nc2ccccc12,i,24*,-423,30*,17*
COc1ccc(-n2cnnc2SCC(=O)Nc2cccnc2Cl)cc1,5,-1,1,21*,3
CC(=O)c1cc(C#N)c(N2CCOCC2)nc1C,2,0,0,34*,-2
O=C(NC1CCCCC1)C(c1ccc(Cl)cc1)N(C(=O)c1cnccn1)c1ccc2c(c1)OCO2 (stereo not drawn),-3,11,-2,22*,-1
O=C(COC(=O)c1ccc([N+](=O)[O-])o1)Nc1nc2ccccc2s1,-6,-1,-3,29*,1
CC(C)C(=O)Nc1nnc(SCC(=O)NC2CCCC2)s1,-5,4,4,93*,0
O=C(CCc1ccccc1-c1ccccc1CCNC(=O)c1ccccc1)NCc1ccccc1,3,-5,0,-1,4
CC(CCN1CCC(C(O)(c2ccccc2)c2ccccc2)CC1)Oc1ccccc1C#N (stereo not drawn),4,-6,3,0,3
O=C(Cc1ccccc1)NN1C(=O)C2C(C1=O)C1C=CC2C12CC2 (stereo not drawn),2,1,4,24*,6
SMILES,PLC-beta3 inh,MBD2 inh,PLC-gamma1 inh,UHRF1 MBD2 ctr,LEDGF integ inh
COc1ccc(NC(=O)Cn2c(=O)n(CC3CCCO3)c(=O)c3ccccc32)c(OC)c1 (stereo not drawn),-5,8,4,22*,5
O=C(C[n+]1cc(-c2ccc(F)cc2)n2c1CCC2)Nc1nc(-c2ccccc2)cs1,-2,-2,8,44*,-4
CC(=O)Nc1cc(OC(C)=O)c2nonc2c1OC(C)=O,-89,19*,-33,15,39*
CC(=O)Nc1cc(NC(C)=O)cc(C(=O)OCC(=O)c2ccc3c(c2)NC(=O)CO3)c1,-9,-2,2,-2,2
CCCN1C(=O)C(NC(C)=O)c2ccccc21 (stereo not drawn),-3,9,1,7,2
COc1ccc(-n2c(SCC(=O)Nc3cc(C)c(NC(=O)c4ccccc4)cc3OC)nnc2-c2ccccc2F)cc1,-8,5,-2,2,0
COc1ccc(OC)c(NC(=O)COC(=O)/C=C/c2ccccc2Cl)c1,1,-1,-1,-1,-3
CCCC/C=C1/[C@@H](CC)N(Cc2ccc(OC)cc2OC)C2=N[C@@H](c3ccccc3)CC(=O)N21,9,-9,7,2,4
CCCCCn1c(C)c2c(OCC)cccc(=O)c2c1C,-21,5,-8,20,8
O=C(N/N=C/c1ccc(O)c(O)c1)N/N=C/c1ccc(O)c(O)c1,-10,9,-1,7,91*
CC(Sc1ccccc1)C(=O)Nc1cccc(N(C)S(C)(=O)=O)c1 (stereo not drawn),4,-5,5,23*,-1
CCN(CC1COc2ccccc2O1)S(=O)(=O)c1ccc(C)cc1 (stereo not drawn),6,9,1,26*,4
Nc1c(-c2ccccc2)c(CSc2nc3ccccc3[nH]2)nn1-c1ccc(Cl)cc1,4,1,12*,2,-2
CC(=O)N1CCn2c3c(c4cc(C)ccc42)CCCC31 (stereo not drawn),-84,4,-53,0,2
COc1ccccc1C(=O)OCC(=O)c1cccc([N+](=O)[O-])c1,-1,2,0,1,-2
CCOC(=O)N1CCN(S(=O)(=O)c2ccc(C(=O)Nc3nnc(CSC)o3)cc2)CC1,0,0,0,31*,0
COc1ccc(-c2sc3ccccc3c2/C=C/c2ccc(N)cc2)cc1,i,-1,-412,-1,-4
COc1cccc(CNC(=O)c2ccc(CS(=O)(=O)Cc3ccccc3C)o2)c1,-7,5,9,24*,2
CC(C)c1ccc(OCCCN2CCC(C(O)(c3ccccc3)c3ccccc3)CC2)cc1,6,-6,7,0,5
COC(=O)C1CC(=O)N(c2ccc(OCc3ccccc3Cl)cc2)C1 (stereo not drawn),-4,1,-3,24*,1
CC(C)C(C#CC1CC1)NCc1ccc2c(c1)OCO2 (stereo not drawn),0,2,6,1,-2
Cc1cc(NC(=O)CSCC(=O)Nc2cc(Cl)ccc2N2CCN(C)CC2)no1,-5,0,4,28*,-4
O=C(CCNC(=O)c1ccc(Br)cc1)NCCCN1CCOCC1,-3,6,-3,23*,-2
